What all share (design): scale not given: direction of the effect not stated beside the values
The target of test [1] is Protein translocase subunit SecA (Escherichia coli (strain K12)) (UniProt P10408). As to the kind of experiment: Assay to Identify E. coli SecA ATPase Inhibitors. The class given is functional. Conditions: 30 µM.
In test [2] the target is T1, Ubiquitin-activating enzyme e1, putative (Leishmania donovani (strain BPK282A1)) (UniProt E9BSI1).
T1 sequence (whole entry): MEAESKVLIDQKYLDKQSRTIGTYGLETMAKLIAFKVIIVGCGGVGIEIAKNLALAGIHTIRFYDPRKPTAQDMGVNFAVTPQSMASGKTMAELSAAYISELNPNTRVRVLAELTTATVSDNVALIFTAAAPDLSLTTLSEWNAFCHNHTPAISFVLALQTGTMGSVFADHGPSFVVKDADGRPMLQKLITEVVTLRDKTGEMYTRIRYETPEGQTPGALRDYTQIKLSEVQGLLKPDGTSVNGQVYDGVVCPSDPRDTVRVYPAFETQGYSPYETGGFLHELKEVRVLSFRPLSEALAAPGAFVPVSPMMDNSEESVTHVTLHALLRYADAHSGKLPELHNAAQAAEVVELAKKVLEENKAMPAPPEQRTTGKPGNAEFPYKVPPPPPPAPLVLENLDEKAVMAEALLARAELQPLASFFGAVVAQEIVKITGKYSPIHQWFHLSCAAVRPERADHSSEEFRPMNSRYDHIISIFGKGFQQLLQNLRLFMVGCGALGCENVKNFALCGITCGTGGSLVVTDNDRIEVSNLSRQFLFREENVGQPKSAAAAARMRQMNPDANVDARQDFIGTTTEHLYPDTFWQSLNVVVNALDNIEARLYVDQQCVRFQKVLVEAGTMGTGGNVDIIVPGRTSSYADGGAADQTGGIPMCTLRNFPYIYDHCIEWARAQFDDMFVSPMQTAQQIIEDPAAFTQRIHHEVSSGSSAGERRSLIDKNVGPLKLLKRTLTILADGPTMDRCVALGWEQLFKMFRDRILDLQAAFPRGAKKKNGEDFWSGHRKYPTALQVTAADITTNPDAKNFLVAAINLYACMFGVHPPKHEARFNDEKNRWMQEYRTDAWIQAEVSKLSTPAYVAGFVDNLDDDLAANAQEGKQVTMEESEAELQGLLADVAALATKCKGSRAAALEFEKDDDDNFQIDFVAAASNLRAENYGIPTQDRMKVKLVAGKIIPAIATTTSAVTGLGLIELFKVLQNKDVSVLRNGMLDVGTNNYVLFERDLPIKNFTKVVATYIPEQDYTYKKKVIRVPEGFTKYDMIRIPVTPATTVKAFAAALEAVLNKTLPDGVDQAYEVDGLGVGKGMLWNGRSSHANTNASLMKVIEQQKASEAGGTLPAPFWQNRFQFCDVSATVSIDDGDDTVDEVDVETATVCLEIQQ
As to the kind of experiment: Leishmania donovani Ubiquitin Activating Enzyme (LdE1). The class given is functional. The conditions noted are these: 30 µM.

For test [3], the target named is Sialic acid-binding Ig-like lectin 9 (Homo sapiens) (UniProt Q9Y336). As to the kind of experiment: Hs-Siglec9 ALPHAscreen SOP 20170721. The conditions noted are these: 10 µM. Background: In Alpha technology, singlet oxygen from a donor bead excites a nearby acceptor bead.
Sequence of Sialic acid-binding Ig-like lectin 9 (Homo sapiens) (Q9Y336 whole entry): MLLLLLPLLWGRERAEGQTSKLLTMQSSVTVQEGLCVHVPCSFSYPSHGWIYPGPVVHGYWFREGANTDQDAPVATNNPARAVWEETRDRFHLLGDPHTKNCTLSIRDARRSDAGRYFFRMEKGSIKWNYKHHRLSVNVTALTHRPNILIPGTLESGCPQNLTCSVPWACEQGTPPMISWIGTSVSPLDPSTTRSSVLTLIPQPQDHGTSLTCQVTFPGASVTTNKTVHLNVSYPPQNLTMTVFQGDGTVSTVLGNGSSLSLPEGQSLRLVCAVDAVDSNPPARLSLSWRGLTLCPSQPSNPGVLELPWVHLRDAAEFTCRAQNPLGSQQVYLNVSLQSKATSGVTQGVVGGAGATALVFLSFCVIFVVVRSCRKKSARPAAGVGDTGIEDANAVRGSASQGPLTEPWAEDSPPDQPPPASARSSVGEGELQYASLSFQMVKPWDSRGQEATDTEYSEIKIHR
In test [4] the test system is Trypanosoma cruzi. The experiment in a line: Trypanosoma cruzi phosphomannomutase and mannose-1-phosphate guanylyltransferase assay. The class given is functional. The conditions noted are these: 10 µM.
In test [5] the target is T2, Arginase-2, mitochondrial (Homo sapiens) (UniProt P78540).
T2 sequence (whole entry): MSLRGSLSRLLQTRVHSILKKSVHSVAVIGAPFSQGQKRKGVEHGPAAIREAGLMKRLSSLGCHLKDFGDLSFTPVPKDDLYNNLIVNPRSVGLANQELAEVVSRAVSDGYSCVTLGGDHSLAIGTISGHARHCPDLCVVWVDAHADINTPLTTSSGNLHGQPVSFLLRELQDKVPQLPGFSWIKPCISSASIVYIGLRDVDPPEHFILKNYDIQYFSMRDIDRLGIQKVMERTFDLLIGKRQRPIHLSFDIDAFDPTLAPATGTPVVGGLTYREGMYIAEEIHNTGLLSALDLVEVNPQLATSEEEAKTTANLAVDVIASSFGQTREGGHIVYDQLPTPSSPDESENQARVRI
The experiment in a line: in vitro enzyme assay to detect the production of urea directly proportional to the activity of Arginase II. Note: in the data most compounds retested in dose-response had high values. The conditions noted are these: 33.3 µM. The class given is functional.

For test [6], the target named is T3, Proteasome subunit beta (Trypanosoma cruzi) (UniProt O96673).
T3 sequence (whole entry): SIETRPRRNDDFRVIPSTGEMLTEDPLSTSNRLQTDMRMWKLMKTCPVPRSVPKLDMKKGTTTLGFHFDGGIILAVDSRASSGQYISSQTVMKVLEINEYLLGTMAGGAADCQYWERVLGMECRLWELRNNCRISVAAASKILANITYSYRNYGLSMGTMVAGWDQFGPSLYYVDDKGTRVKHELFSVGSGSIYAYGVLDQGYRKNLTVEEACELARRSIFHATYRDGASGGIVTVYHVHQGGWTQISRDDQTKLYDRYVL
The experiment in a line: Trypanosoma cruzi proteasome chymotrypsin-like activity (TcProtChymo) assay. Note: in the data most compounds retested in dose-response had high values. The class given is functional. Conditions: 9.37 µM.

Test [7] is filed under the species Homo sapiens. As to the kind of experiment: To identify inhibition of the IFN signalling (Jak-Stat) pathway via expression of an eGFP reporter gene under the control of an IFN-stimulated response element (ISRE) containing MxA promoter. The class given is functional. Conditions: 30 µM. For orientation: Reporter assays use an easily measured gene product as a stand-in for the process of interest.

Test [8] concerns the target T4, Tyrosyl-tRNA synthetase, putative (Trypanosoma cruzi (strain CL Brener)) (UniProt Q4DSP6).
T4 sequence (whole entry): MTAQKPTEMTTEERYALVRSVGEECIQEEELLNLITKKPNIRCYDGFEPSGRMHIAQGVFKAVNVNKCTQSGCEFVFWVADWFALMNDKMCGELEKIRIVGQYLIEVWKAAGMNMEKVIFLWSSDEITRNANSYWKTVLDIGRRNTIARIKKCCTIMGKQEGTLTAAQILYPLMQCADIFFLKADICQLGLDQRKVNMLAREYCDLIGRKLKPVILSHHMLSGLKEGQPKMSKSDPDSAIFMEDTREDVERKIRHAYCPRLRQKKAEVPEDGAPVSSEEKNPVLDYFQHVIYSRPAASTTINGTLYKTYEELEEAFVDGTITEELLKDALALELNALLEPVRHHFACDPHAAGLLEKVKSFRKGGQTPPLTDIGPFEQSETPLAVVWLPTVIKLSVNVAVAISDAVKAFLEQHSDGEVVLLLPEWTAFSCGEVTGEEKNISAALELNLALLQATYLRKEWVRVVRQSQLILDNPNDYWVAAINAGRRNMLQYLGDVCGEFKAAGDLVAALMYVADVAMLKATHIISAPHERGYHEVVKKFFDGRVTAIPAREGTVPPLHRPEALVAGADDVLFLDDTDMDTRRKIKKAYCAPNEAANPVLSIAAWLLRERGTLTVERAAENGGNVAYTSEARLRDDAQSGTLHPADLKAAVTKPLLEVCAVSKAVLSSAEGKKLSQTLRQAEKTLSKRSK
As to the kind of experiment: Trypanosoma cruzi tyrosyl tRNA synthetase (TcYRS) _High Tyrosine SOP. Note: in the data most compounds retested in dose-response had high values. Conditions: 30 µM. The class given is functional.

For test [9], the target named is T4, Tyrosyl-tRNA synthetase, putative (Trypanosoma cruzi (strain CL Brener)). As to the kind of experiment: Trypanosoma cruzi tyrosyl tRNA synthetase (TcYRS) SOP. The test is classed as functional. The conditions noted are these: 30 µM.
Test [10] deals with Chromo domain-containing protein 1 (Saccharomyces cerevisiae (strain ATCC 204508 / S288c) (Baker's yeast)) (UniProt P32657). The experiment in a line: ScCHD-1 Enzyme Inhibition Assay. Note: in the data most compounds retested in dose-response had high values. The test is classed as functional. The conditions noted are these: 30 µM.
Sequence of Chromo domain-containing protein 1 (Saccharomyces cerevisiae (strain ATCC 204508 / S288c) (Baker's yeast)) (P32657 whole entry, the tested form may be a part): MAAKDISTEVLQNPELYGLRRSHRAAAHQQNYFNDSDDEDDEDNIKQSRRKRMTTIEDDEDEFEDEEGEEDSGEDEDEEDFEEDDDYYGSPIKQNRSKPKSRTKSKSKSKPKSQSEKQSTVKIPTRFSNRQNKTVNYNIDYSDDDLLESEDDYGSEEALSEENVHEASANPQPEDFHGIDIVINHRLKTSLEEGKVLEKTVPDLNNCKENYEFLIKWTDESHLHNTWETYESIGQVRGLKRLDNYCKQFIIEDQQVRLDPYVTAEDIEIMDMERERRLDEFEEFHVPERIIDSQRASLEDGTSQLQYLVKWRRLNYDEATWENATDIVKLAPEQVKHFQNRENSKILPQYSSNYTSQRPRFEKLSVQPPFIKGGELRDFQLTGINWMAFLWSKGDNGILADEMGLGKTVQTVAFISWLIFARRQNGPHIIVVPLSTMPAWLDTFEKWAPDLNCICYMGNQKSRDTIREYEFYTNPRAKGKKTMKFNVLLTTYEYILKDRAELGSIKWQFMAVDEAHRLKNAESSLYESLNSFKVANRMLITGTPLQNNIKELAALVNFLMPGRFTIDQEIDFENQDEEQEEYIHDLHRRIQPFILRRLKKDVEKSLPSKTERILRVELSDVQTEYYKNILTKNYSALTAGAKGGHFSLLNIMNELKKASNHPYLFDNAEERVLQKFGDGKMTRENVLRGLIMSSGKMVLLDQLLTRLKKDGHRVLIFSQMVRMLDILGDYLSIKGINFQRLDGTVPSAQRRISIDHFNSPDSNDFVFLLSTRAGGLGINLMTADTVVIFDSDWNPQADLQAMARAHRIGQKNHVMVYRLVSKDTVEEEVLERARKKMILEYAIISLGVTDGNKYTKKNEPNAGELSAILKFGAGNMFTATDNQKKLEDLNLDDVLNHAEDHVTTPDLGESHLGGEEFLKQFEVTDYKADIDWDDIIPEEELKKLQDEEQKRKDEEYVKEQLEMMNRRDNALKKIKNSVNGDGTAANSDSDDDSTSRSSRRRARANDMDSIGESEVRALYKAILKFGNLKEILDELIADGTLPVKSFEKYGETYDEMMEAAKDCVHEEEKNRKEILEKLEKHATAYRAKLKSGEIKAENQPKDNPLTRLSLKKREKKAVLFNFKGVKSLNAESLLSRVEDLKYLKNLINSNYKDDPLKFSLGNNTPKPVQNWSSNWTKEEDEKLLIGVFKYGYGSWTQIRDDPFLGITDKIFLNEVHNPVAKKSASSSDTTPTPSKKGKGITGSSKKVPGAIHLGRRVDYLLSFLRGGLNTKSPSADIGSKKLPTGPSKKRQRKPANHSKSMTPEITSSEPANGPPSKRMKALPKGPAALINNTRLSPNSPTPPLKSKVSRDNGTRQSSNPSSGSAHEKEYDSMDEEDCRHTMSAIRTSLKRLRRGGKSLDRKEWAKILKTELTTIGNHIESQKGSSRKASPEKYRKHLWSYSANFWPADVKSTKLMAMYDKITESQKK

For some assays here: Measured potencies and affinities stand elsewhere.

Sequence of Protein translocase subunit SecA (Escherichia coli (strain K12)) (P10408 whole entry): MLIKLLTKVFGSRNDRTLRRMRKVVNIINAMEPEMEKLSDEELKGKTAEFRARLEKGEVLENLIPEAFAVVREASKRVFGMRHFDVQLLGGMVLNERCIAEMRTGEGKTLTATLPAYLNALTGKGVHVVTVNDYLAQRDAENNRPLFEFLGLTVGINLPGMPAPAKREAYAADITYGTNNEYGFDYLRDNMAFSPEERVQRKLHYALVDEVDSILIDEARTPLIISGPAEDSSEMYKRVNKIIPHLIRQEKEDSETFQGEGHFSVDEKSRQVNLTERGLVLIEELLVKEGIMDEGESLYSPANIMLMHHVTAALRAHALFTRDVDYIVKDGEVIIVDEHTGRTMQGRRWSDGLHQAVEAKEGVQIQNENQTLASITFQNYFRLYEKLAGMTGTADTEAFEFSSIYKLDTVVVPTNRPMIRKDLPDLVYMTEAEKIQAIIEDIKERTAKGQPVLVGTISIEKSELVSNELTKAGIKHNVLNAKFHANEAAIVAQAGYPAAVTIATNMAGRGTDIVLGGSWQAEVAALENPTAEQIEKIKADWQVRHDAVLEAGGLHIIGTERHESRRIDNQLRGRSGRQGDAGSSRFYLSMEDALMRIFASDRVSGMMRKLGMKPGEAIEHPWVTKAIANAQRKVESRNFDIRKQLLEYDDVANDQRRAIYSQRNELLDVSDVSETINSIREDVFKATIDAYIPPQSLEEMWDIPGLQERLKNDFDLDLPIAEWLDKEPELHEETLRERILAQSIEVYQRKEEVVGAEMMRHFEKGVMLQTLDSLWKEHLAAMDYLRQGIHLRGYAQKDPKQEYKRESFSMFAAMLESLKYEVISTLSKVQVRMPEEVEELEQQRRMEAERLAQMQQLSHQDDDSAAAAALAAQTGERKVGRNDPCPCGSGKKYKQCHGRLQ

Take `CCO[C@H]1CO[C@@]2(CCCN(S(=O)(=O)c3ccccc3)C2)C1`: the Percent Effect in [1] is -1.1%; in test [2] it was 24.7%; in test [3] it was -3.22%; in test [4], -3.02%; in test [5], 11.3%; in [6] it was 17.7%. Also, the Percent Effect in test [7] is 10.2%; in [8], 2.63%; in test [9], 0%; in test [10], 6.62%.

As to `Cc1nc(CN2CCN(Cc3ccoc3)Cc3cccnc32)cs1`, the Percent Effect in test [1] was -1.42%; in test [2] it was -1.3%; in test [3] it was -2.07%; in [4] it was -2.82%; in test [5], -4.45%; in test [6], 12.3%. The Percent Effect in test [7] is 10.4%; in test [8] it was 1.58%; in test [9], -5.13%; in test [10], 1.4%.

Turning to `O=C(NCc1ccccc1-n1cccn1)N1CCN2CCCCC2C1` (stereo not given), the Percent Effect is -4.48% in [1]; 0% in test [2]; 9.91% in test [3]; 0.803% in [4]; 2.22% in test [5]; 1.78% in test [6]. The Percent Effect in [7] was -2.71%; in [8] it was 2.63%; in test [9], 10.3%; in [10], -8%.

Turning to `CCOCC1CN(Cc2ccc(OC)cc2)Cc2nn(C)cc21` (stereo not given), the Percent Effect was -9.46% in test [1]; 3.9% in [2]; 2.27% in test [3]; -1.46% in test [4]; 0.405% in test [5]; 9.62% in [6]. The Percent Effect in [7] was 15.7%; in [8], 2.63%; in test [9] it was 2.56%; in test [10], 0.496%.

As to `CC(NC(=O)N1CCN(c2ccccc2)CC1)c1nncn1C` (stereo not given), the Percent Effect was 1.88% in [1]; 10.7% in test [2]; -3.63% in test [3]; -2.81% in test [4]; 7.54% in test [5]; 11.4% in test [6]. Further, the Percent Effect in test [7] is 13.4%; in [8] it was 3.68%; in test [9] it was 5.13%; in [10], -13.8%.

As to `NC(=O)CN1CCC(C(=O)N2CCCC(OCc3cccnc3)C2)CC1` (stereo not given), the Percent Effect in test [1] is -5.86%; in test [2] it was 2.7%; in test [3], 1.65%; in [4], -2.23%; in [5], -0.35%; in test [6] it was 6.16%. Besides, the Percent Effect in [7] stood at 9.22%; in [8], 4.79%; in test [9], 14.6%; in [10], 1.71%.

With `Cc1cnc(C(=O)N2CCCCC2c2[nH]ncc2S(C)(=O)=O)cn1` (stereo not given), the Percent Effect was -1.18% in test [1]; 4% in test [2]; 4.14% in test [3]; -0.986% in test [4]; -1.77% in test [5]; 4.93% in test [6]. The Percent Effect in test [7] was -6.39%; in test [8], 6.35%; in test [9], 12.5%; in test [10], -18.4%.

Consider `Cc1nn(C)cc1CCC(=O)N1CCCC(n2cncn2)C1` (stereo not given), for which the Percent Effect was -2.9% in test [1]; 2.67% in test [2]; 3.45% in [3]; 1.21% in test [4]; 7.98% in test [5]; 2.97% in test [6]. Moreover, the Percent Effect is -4% in test [7], 3.68% in test [8], 10.3% in [9] and -4.09% in test [10].

As for `Cn1cnc2c1CCN(CCS(=O)(=O)c1ccccc1)C2`, the Percent Effect in test [1] is -3.11%; in test [2], 2.67%; in test [3], 3.94%; in test [4], 2.21%; in test [5] it was -5.32%; in [6], 3.48%. Moreover, the Percent Effect in test [7] was 20.9%; in test [8], 0.526%; in test [9] it was 5.13%; in [10], -6.73%.

Regarding `Cc1noc(C)c1C(=O)N1C[C@H]2CCC[C@@]2(COc2ccccn2)C1`, the Percent Effect in [1] was -6.59%; in test [2], 11.7%; in [3], 1.71%; in test [4], 8.28%; in [5], -7.29%; in test [6] it was 12.3%. Also, the Percent Effect in test [7] was -28.1%; in [8], 3.68%; in [9], 12.8%; in test [10], -2.44%.

For the molecule `CC(NCc1c(C(C)C)nn(C)c1N1CCOCC1)C(N)=O` (stereo not given), the Percent Effect in test [1] was -5.06%; in test [2] it was 7.69%; in test [3], -15.9%; in [4] it was -3.66%; in [5], -1.23%; in test [6], 14.8%. In addition, the Percent Effect in test [7] was 16.4%; in [8], 0.478%; in [9], 8.43%; in test [10] it was -6.18%.

On to `Cc1ccc(NC(=O)C2CSCN2C(=O)c2cnccn2)c(C)c1` (stereo not given), for which the Percent Effect in test [1] is -4.93%; in test [2], 7.69%; in test [3], -2.1%; in [4], -4.6%; in test [5], 6.15%; in test [6], 1.11%. In addition, the Percent Effect in [7] is 26.2%; in [8], 3.35%; in test [9], 10.8%; in test [10], -1.89%.

As to `CC(C)n1ccnc1C1CCN(C(=O)c2cc[nH]n2)CC1`, the Percent Effect in [1] was -1.49%; in test [2], 8.11%; in [3] it was 10.9%; in test [4], 5.53%; in test [5] it was 14.3%; in [6], 13.2%. Moreover, the Percent Effect was 31.6% in test [7], 7.98% in test [8], 19.5% in test [9] and -4.41% in [10].

On to `CC1CN(CC2CCCCC2)CCN1c1ccc2nncn2n1` (stereo not given), for which the Percent Effect was 3.17% in test [1]; 15.4% in test [2]; -7.37% in test [3]; -4.6% in test [4]; -0.82% in test [5]; 16.1% in [6]. In addition, the Percent Effect in test [7] stood at 58.1%; in [8] it was 5.26%; in test [9] it was 8.43%; in [10], 95.7%.

(Values after ChEMBL document CHEMBL3988442, “University of Dundee, Small-Polar-MMV Screening Library” (2021).)
